Our source for the activation values is PubChem BioAssay AID1508602 (The Scripps Research Institute Molecular Screening Center, 2020).

Structures are written as SMILES. In all, about 650,000 compounds went through this assay and about 6,800 (1%) were called active. No stated cut-off is given here; in the data, active means activation above about 4.9%; inactive means the rest. Shown is part of a subset that was picked to be rich in actives.

Sequence of G-protein coupled receptor 151 (Homo sapiens) (Q8TDV0 whole entry, looked up): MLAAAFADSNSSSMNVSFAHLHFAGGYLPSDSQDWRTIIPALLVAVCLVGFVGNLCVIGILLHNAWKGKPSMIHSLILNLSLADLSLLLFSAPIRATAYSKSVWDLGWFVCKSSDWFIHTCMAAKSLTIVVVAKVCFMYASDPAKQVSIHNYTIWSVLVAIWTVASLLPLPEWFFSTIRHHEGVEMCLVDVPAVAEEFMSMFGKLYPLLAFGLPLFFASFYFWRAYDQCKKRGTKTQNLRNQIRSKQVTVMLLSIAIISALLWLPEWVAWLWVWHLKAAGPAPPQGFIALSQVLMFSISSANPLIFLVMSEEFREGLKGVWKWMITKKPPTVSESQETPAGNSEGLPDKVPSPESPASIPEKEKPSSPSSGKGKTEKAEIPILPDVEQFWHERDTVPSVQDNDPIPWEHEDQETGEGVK

The experiment addresses G-protein coupled receptor 151 (Homo sapiens) (UniProt Q8TDV0). The experiment is described as follows: activators of human GPR151, primary screen, cell-based, PathHunter beta-arrestin, luminescence (AID 1508602).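 Further: 0% = median of compound wells and 100% = cells with positive control.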 Conditions: PathHunter beta-arrestin GPR151 cells, at 11.2 µM, stronger effect = higher value.
Consider `CCOC(=O)C(=O)NCC1COc2ccccc2O1` (stereo not drawn), for which the activation is 0.866% (inactive).

Regarding `CN1NC2(CCCCC2)N(c2ccccc2)C1=S`, the activation was 0.403% (inactive).

With `CC12CCC(C(=O)Nc3cc(Cl)ccc3Cl)(CC1=O)C2(C)C` (stereo not drawn), the activation was -0.262% (inactive).

As for `CCOc1ccc2cc(C#N)c(SCC(=O)Nc3ccccc3C(=O)OC)nc2c1`, the activation is -0.792% (inactive).

As to `CC(C)NC(=O)CSc1nccn1Cc1ccco1`, the activation is 0.992% (inactive).

With `CCOC(=O)c1cc[n+](CC(=O)c2ccc(NC(=O)c3ccccc3)cc2)cc1`, the activation was -2.71% (inactive).

For `Cc1ccc(-n2cc(-c3ccccc3)c3c(N4CC(C)OC(C)C4)ncnc32)cc1` (stereo not drawn), the activation is 7.76% (active).

With `COC1(C(F)(F)F)NC(=O)N(c2ccccc2)C1=O` (stereo not drawn), the activation was -1.06% (inactive).

With `O=C(CCc1nnc(Cc2cccc(C(F)(F)F)c2)o1)N1CCSCC1`, the activation is -0.806% (inactive).

For the compound `CCc1nnc2n1N(C(C)=O)C(c1ccc3c(c1)CCCC3)=C(C(C)=O)S2`, the activation was 8.6% (active).

On to `Oc1ccc(-c2n[nH]c(=S)o2)cc1`, for which the activation was -2.2% (inactive).

For `COc1ccc(NC(=O)Cc2ccc(C)cc2)cc1`, the activation was -2.5% (inactive).

Take `CN1C(=O)NC(=O)/C(=C\c2ccc(-c3ccc(Br)c(Cl)c3)o2)C1=O`: the activation is -0.645% (inactive).

Consider `Cc1cccc(Nc2nc(-c3ccc(I)cc3)cs2)c1`, for which the activation was -1.86% (inactive).

Regarding `CCc1cccc(OCC(=O)Nc2ccc3c(c2)OCCO3)c1`, the activation was -1.18% (inactive).

Consider `O=C(NCCOc1ccccc1)c1cnc(N2CCN(c3ccccn3)CC2)s1`, for which the activation was 7.58% (active).

In the case of `Cn1cnnc1Sc1nc2c(c(=O)n(C)c(=O)n2C)n1Cc1ccc(F)cc1`, the activation was -1.79% (inactive).

As for `CCOc1ccc(C(=O)Nc2nnc(CC)s2)cc1[N+](=O)[O-]`, the activation was 7.7% (active).

With `CCOc1ccc(NC(=O)Nc2ccc(N(C)C(C)=O)cc2)cc1`, the activation is 6.4% (active).

For `Nc1[nH]c(=O)[nH]c(=O)c1N=Nc1cccc(Br)c1`, the activation is -1.15% (inactive).

Regarding `COc1ccc(NC(=O)CCC(=O)N/N=C/c2ccccc2Cl)cc1`, the activation is 0.396% (inactive).

For the compound `COc1cccc(C2SCC(=O)N2c2cccc(C)c2)c1OC` (stereo not drawn), the activation was 5.36% (active).

For `COc1cc2nc(-c3cccc(C(C)=O)c3)nc(Nc3ccc(N4CCOCC4)cc3)c2cc1OC`, the activation was 5.83% (active).

On to `O=S(=O)(c1ccc(F)cc1)N1CCN(Cc2ccccc2F)CC1`, for which the activation is 0.53% (inactive).

On to `O=C(/C=C/c1ccccc1)c1ccc(O[C@@H]2O[C@H](CO)[C@@H](O)[C@H](O)[C@H]2O)cc1O`, for which the activation was 0.684% (inactive).

Take `O=C(NCc1ccc(Cl)cc1)C(=O)NC1CCCCCC1`: the activation is 1.92% (inactive).

In the case of `CCN1CCN(c2cc(Nc3cc(OC)c(OC)c(OC)c3)c3c4c(onc24)-c2ccccc2C3=O)CC1`, the activation was -0.784% (inactive).

With `Cc1[nH][nH]c(=O)c1C(c1ccc(-c2ccc(Cl)cc2)o1)c1c(C)[nH][nH]c1=O`, the activation was 0.733% (inactive).

Consider `CCCS(=O)(=O)N1CCN=C1SCc1cccc(Cl)c1`, for which the activation is -1.49% (inactive).

In the case of `CCN(CC)c1nc(Nc2ccccc2)nc(Nc2ccc(NC(C)=O)cc2)n1`, the activation was -0.926% (inactive).

For `COc1ccc(-c2cc(-c3cccs3)nc3sc(C(N)=O)c(N)c23)cc1`, the activation was -1.24% (inactive).

On to `COc1cc(Nc2ccnc(Nc3ccncc3)n2)cc(OC)c1OC`, for which the activation is 1.57% (inactive).

For `O=C(Cc1coc2ccc3ccccc3c12)NCc1cccnc1`, the activation is 1.97% (inactive).

Regarding `COc1ccc(CC2(CCC(=O)NCCCn3ccnc3)CCC(=O)N2)c(F)c1` (stereo not drawn), the activation was -0.719% (inactive).

Turning to `COC(=O)c1cc(NC(=O)C2C3C=CC(C3)C2C(=O)O)cc(C(=O)OC)c1` (stereo not drawn), the activation is -0.454% (inactive).

For `FC(F)(F)c1cccc(CNc2ccnc(N3CCOCC3)n2)c1`, the activation is 0.285% (inactive).

With `O=C1NC(=O)c2cc(N3C(=O)c4cccc([N+](=O)[O-])c4C3=O)ccc21`, the activation was -0.912% (inactive).

`C=CCSc1nnc(-c2cc(N(C)C)nc(N(C)C)n2)n1C`: the activation is 3.52% (inactive).

Turning to `CCN(CC)C(=O)C1c2ccccc2C(=O)N(CCOC)C1c1c[nH]c2ccccc12` (stereo not drawn), the activation was -0.555% (inactive).

On to `c1ccc2c(c1)CCC2Nc1nncc(-c2ccc3c(c2)OCO3)n1` (stereo not drawn), for which the activation was 0.54% (inactive).

For the compound `CC1C(=O)NC(=O)N1c1ccc(Cl)cc1` (stereo not drawn), the activation was 2.6% (inactive).

As for `Cc1nc(C)c(-c2csc(Nc3ccc(Br)cc3)n2)s1`, the activation is -0.252% (inactive).

`COc1ccc(Cn2ccnc2SCC(=O)NCc2ccco2)cc1`: the activation is 0.251% (inactive).

Turning to `COC(=O)c1c(NC(=O)/C(C#N)=C/c2cccs2)sc2c1CCCC2`, the activation is -2.04% (inactive).

Regarding `CC(C)c1ccc(Nc2nccn3c(-c4cccc(CO)c4)cnc23)cc1`, the activation was 7.31% (active).

For the compound `Fc1ccc(C2Oc3ccc(Cl)cc3C3CC(c4cccs4)=NN32)cc1` (stereo not drawn), the activation was 0.238% (inactive).

For the compound `NC(=O)c1nc(-c2cccc(Cl)c2)nc2c1[nH]c(=O)n2-c1ccccc1`, the activation was -0.457% (inactive).

As for `COC(=O)c1cccc(-n2nnnc2SCC(=O)Nc2nc(C(C)(C)C)cs2)c1`, the activation is -0.122% (inactive).

With `C/C(=N/NC(=O)c1ccccc1)c1ccc(F)cc1`, the activation was -1.24% (inactive).

As to `CCC(CC)C(=O)Nc1cccc(C(=O)N2CCCC2)c1`, the activation was 5.74% (active).

On to `O=C(C1CC1)N1CC[C@H]2[C@H](CCCN2C/C=C/c2ccco2)C1`, for which the activation was 0.174% (inactive).

Consider `CCOC(=O)c1cnc2c(C)c(Cl)ccc2c1Nc1cccc(C)c1`, for which the activation was 1.7% (inactive).

Take `CCc1ccc(N2N=C(C)/C(=C\c3ccc(-c4ccc5c(c4)C(=O)NC5=O)o3)C2=O)cc1`: the activation was 6.36% (active).

`CCCNC(=O)N1CCC2(CC1)OCc1ccccc1O2`: the activation is -0.163% (inactive).

With `O/N=C(\C(=N\O)c1ccccc1)c1ccccc1`, the activation was -0.0395% (inactive).

With `COc1ccc(CCn2c(-c3ccc(S(=O)(=O)N4CCOCC4)cc3)csc2=Nc2cccc(C(F)(F)F)c2)cc1OC`, the activation is 0.281% (inactive).

On to `N#Cc1ccccc1OCC(=O)OCC(=O)Nc1ncc(Cl)cc1Cl`, for which the activation is 0.379% (inactive).

Take `COc1ccc(-c2nnc(SCC(=O)NC(N)=O)o2)cc1`: the activation is 0.906% (inactive).
